Data on ten molecules can be found in PubChem BioAssay (NCI).

This is part of a sample that, as a whole, favours compounds with a hit. Of some 79,000 tested, about 15% had one in any assay. A number with no mark means an inactive call. The source made the active and inactive calls. Cut-off read from the data, not from the text of the source: active = growth inhibition above about 70%; inactive = the rest.

Test [1] can be described thus: NCI Yeast Anticancer Drug Screen. Data for the rad50 strain (AID 155).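 Note: 0% = growth of vehicle-only cultures of the same strain.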 As to conditions: S. cerevisiae rad50 strain growth inhibition, active compounds read high. A digest of the protocol:
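Vehicle-treated cultures provide the reference for the growth inhibition reported for compound-exposed, repair-deficient yeast.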

Test [2] is described as follows: NCI Yeast Anticancer Drug Screen. Data for the mec2-1 strain (AID 157). The conditions noted are these: S. cerevisiae mec2-1 strain, active compounds read high. In short, it runs like this: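 Mutant yeast (mec2-1) grown with compound; growth inhibition relative to vehicle control reported.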
The nature of test [3]: NCI Yeast Anticancer Drug Screen. Data for the sgs1 mgt1 strain (AID 161).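 Note: 0% = growth of cultures given vehicle only.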 As to conditions: S. cerevisiae sgs1 mgt1 strain, active compounds read high. In short, it runs like this: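 This yeast growth screen uses a strain with defined DNA-repair lesions; compound-treated growth is compared with vehicle-treated growth.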
Test [4] in a line: NCI Yeast Anticancer Drug Screen. Data for the cln2 rad14 strain (AID 165).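 Note: 0% = growth equal to vehicle treated cultures.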 As to conditions: S. cerevisiae cln2 rad14 strain, active compounds read high. A digest of the protocol:
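Readout is yeast growth inhibition versus vehicle-treated controls, using a strain with cln2 and rad14 alterations exposed to compound.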

Test [5] is described as follows: NCI Yeast Anticancer Drug Screen. Data for the bub3 strain (AID 167). The conditions noted are these: S. cerevisiae bub3 mutant strain, active compounds read high. In short, it runs like this: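 Mutant yeast screening strain plus compound; vehicle-treated cultures serve as the 0% inhibition reference.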
Test [6] in a line: NCI Yeast Anticancer Drug Screen. Data for the mlh1 rad18 strain (AID 175). As to conditions: S. cerevisiae mlh1 rad18 strain growth inhibition, active compounds read high. In short, it runs like this: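 Genetically defined yeast (DNA repair-deficient) exposed to compounds; growth inhibition determined relative to vehicle.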
Setting [7] is: at 5.0 µM (retest, dose inferred, filed as 0.5).
Setting [8] is: at 50.0 µM (retest, dose inferred, filed as 5.0).

As to `OC(c1ccccc1)(c1ccccc1)c1ccc[cH-]1.OC(c1ccccc1)(c1ccccc1)c1ccc[cH-]1.[Fe+2]`, the growth inhibition in test [1] (setting [7]) is 3%; in test [1] (setting [8]) it was -5%; in test [1] (at 50.0 µM), -0.6%; in test [2] (setting [7]), 3%; in test [2] (setting [8]), -1%; in test [2] (at 50.0 µM), 9.45%. The growth inhibition in test [3] (setting [7]) was 3%; in test [3] (setting [8]), -16%; in test [3] (at 50.0 µM) it was -2.3%; in test [4] (setting [7]) it was 4%; in test [4] (setting [8]), -15%; in test [4] (at 50.0 µM), -13.6%. The growth inhibition in test [5] (setting [7]) was 3%; in test [5] (setting [8]), -1%; in test [5] (at 50.0 µM), 70.4% (active); in test [6] (setting [7]) it was 1%; in test [6] (setting [8]) it was -3%; in test [6] (at 50.0 µM) it was 35.4%.

As to `CCN1CCC(O)(/C=C/c2ccc(Cl)c(Cl)c2)C(C(=O)/C=C/c2ccc(Cl)c(Cl)c2)C1` (stereo not given), the growth inhibition is 99% (active) in test [1] (setting [7]); 99% (active) in test [1] (setting [8]); 99% (active) in test [1] (at 50.0 µM); 99% (active) in test [2] (setting [7]); 100% (active) in test [2] (setting [8]); 99.4% (active) in test [2] (at 50.0 µM). Besides, the growth inhibition in test [3] (setting [7]) was 99% (active); in test [3] (setting [8]), 100% (active); in test [3] (at 50.0 µM), 99.5% (active); in test [4] (setting [7]) it was 99% (active); in test [4] (setting [8]), 99% (active); in test [4] (at 50.0 µM), 97.8% (active). Also, the growth inhibition in test [5] (setting [7]) is 99% (active); in test [5] (setting [8]), 99% (active); in test [5] (at 50.0 µM), 99% (active); in test [6] (setting [7]), 99% (active); in test [6] (setting [8]), 97% (active); in test [6] (at 50.0 µM) it was 98.9% (active).

As to `O=C1CCS(=O)(=O)c2ccccc21`, the growth inhibition in test [1] (setting [7]) was 21%; in test [1] (setting [8]), 100% (active); in test [1] (at 50.0 µM) it was 91.2% (active); in test [2] (setting [7]), -2%; in test [2] (setting [8]) it was 99% (active); in test [2] (at 50.0 µM), 65.4%. Besides, the growth inhibition is 24% in test [3] (setting [7]); 99% (active) in test [3] (setting [8]); 57.7% in test [3] (at 50.0 µM); 3% in test [4] (setting [7]); 94% (active) in test [4] (setting [8]); 36.9% in test [4] (at 50.0 µM). The growth inhibition was 34% in test [5] (setting [7]); 99% (active) in test [5] (setting [8]); 33.4% in test [5] (at 50.0 µM); 36% in test [6] (setting [7]); 99% (active) in test [6] (setting [8]); 64% in test [6] (at 50.0 µM).

For the molecule `Oc1c2c(c(O)c3ncccc13)C1C=CC2CC1` (stereo not given), the growth inhibition in test [1] (setting [7]) was -5%; in test [1] (setting [8]), 99% (active); in test [1] (at 50.0 µM), 97.7% (active); in test [2] (setting [7]), 0%; in test [2] (setting [8]), 99% (active); in test [2] (at 50.0 µM) it was 97.1% (active). In addition, the growth inhibition in test [3] (setting [7]) was -5%; in test [3] (setting [8]), 98% (active); in test [3] (at 50.0 µM), 99.3% (active); in test [4] (setting [7]) it was -25%; in test [4] (setting [8]), 98% (active); in test [4] (at 50.0 µM), 84.8% (active). The growth inhibition in test [5] (setting [7]) was 2%; in test [5] (setting [8]), 99% (active); in test [5] (at 50.0 µM), 97.7% (active); in test [6] (setting [7]) it was -4%; in test [6] (setting [8]), 99% (active); in test [6] (at 50.0 µM), 98.3% (active).

With `O=C1/C(=C\c2ccccc2)C(NC2CCCCC2)c2ccccc21` (stereo not given), the growth inhibition was 73% (active) in test [1] (setting [7]); 99% (active) in test [1] (setting [8]); 99.6% (active) in test [1] (at 50.0 µM); 43% in test [2] (setting [7]); 99% (active) in test [2] (setting [8]); 99.7% (active) in test [2] (at 50.0 µM). The growth inhibition in test [3] (setting [7]) was 65%; in test [3] (setting [8]) it was 98% (active); in test [3] (at 50.0 µM), 99.7% (active); in test [4] (setting [7]), 37%; in test [4] (setting [8]), 100% (active); in test [4] (at 50.0 µM), 99.5% (active). The growth inhibition in test [5] (setting [7]) was 75% (active); in test [5] (setting [8]) it was 99% (active); in test [5] (at 50.0 µM), 99.5% (active); in test [6] (setting [7]), 74% (active); in test [6] (setting [8]) it was 99% (active); in test [6] (at 50.0 µM), 99.5% (active).

In the case of `O=[N+]([O-])c1cc(CNCCO)c(O)c2ncccc12`, the growth inhibition in test [1] (setting [7]) is 99% (active); in test [1] (setting [8]) it was 99% (active); in test [1] (at 50.0 µM), 98.7% (active); in test [2] (setting [7]) it was 100% (active); in test [2] (setting [8]), 99% (active); in test [2] (at 50.0 µM) it was 99.3% (active). Moreover, the growth inhibition in test [3] (setting [7]) is 99% (active); in test [3] (setting [8]), 99% (active); in test [3] (at 50.0 µM), 99.2% (active); in test [4] (setting [7]), 95% (active); in test [4] (setting [8]), 98% (active); in test [4] (at 50.0 µM), 97.9% (active). The growth inhibition is 99% (active) in test [5] (setting [7]); 99% (active) in test [5] (setting [8]); 99% (active) in test [5] (at 50.0 µM); 99% (active) in test [6] (setting [7]); 99% (active) in test [6] (setting [8]); 98.8% (active) in test [6] (at 50.0 µM).

Consider `Cc1cc(N)cc(C)c1-c1c(N)cc(Br)cc1Br`, for which the growth inhibition in test [1] (setting [7]) was -1%; in test [1] (setting [8]), -10%; in test [1] (at 50.0 µM), 98.1% (active); in test [2] (setting [7]), -3%; in test [2] (setting [8]), -6%; in test [2] (at 50.0 µM) it was 97.5% (active). Also, the growth inhibition in test [3] (setting [7]) was -4%; in test [3] (setting [8]), -9%; in test [3] (at 50.0 µM) it was 98.3% (active); in test [4] (setting [7]) it was 1%; in test [4] (setting [8]) it was -10%; in test [4] (at 50.0 µM), 96.6% (active). The growth inhibition was -7% in test [5] (setting [7]); -13% in test [5] (setting [8]); 98.1% (active) in test [5] (at 50.0 µM); -2% in test [6] (setting [7]); -9% in test [6] (setting [8]); 97.9% (active) in test [6] (at 50.0 µM).

Regarding `CCCCCCCCC1OC1CCCCCCCC(=O)OCC1CO1` (stereo not given), the growth inhibition was 1% in test [1] (setting [7]); -11% in test [1] (setting [8]); 3.45% in test [1] (at 50.0 µM); 1% in test [2] (setting [7]); -10% in test [2] (setting [8]); -18.7% in test [2] (at 50.0 µM). Moreover, the growth inhibition in test [3] (setting [7]) is 1%; in test [3] (setting [8]) it was -10%; in test [3] (at 50.0 µM) it was 8.9%; in test [4] (setting [7]), 5%; in test [4] (setting [8]) it was 5%; in test [4] (at 50.0 µM) it was 29.1%. For the same molecule, the growth inhibition in test [5] (setting [7]) is -3%; in test [5] (setting [8]), -16%; in test [5] (at 50.0 µM) it was -25.1%; in test [6] (setting [7]) it was 25%; in test [6] (setting [8]), -14%; in test [6] (at 50.0 µM), -40.8%.

For `COc1ccc(C2c3cc4c(cc3OC(C)(O)C2C)OCO4)cc1` (stereo not given), the growth inhibition was 5% in test [1] (setting [7]); 94% (active) in test [1] (setting [8]); 98.8% (active) in test [1] (at 50.0 µM); 8% in test [2] (setting [7]); 94% (active) in test [2] (setting [8]); 95.4% (active) in test [2] (at 50.0 µM). The growth inhibition was 8% in test [3] (setting [7]); 92% (active) in test [3] (setting [8]); 92% (active) in test [3] (at 50.0 µM); 8% in test [4] (setting [7]); 84% (active) in test [4] (setting [8]); 97.5% (active) in test [4] (at 50.0 µM). The growth inhibition was -2% in test [5] (setting [7]); 96% (active) in test [5] (setting [8]); 98.3% (active) in test [5] (at 50.0 µM); -2% in test [6] (setting [7]); 93% (active) in test [6] (setting [8]); 98.5% (active) in test [6] (at 50.0 µM).

In the case of `Nc1nc(-c2ccccn2)cc2c(Cl)cccc12`, the growth inhibition in test [1] (setting [7]) was 12%; in test [1] (setting [8]) it was 90% (active); in test [1] (at 50.0 µM), -2.3%; in test [2] (setting [7]) it was 23%; in test [2] (setting [8]) it was 96% (active); in test [2] (at 50.0 µM), -22.1%. Besides, the growth inhibition in test [3] (setting [7]) was 21%; in test [3] (setting [8]), 92% (active); in test [3] (at 50.0 µM), 11.7%; in test [4] (setting [7]), 13%; in test [4] (setting [8]), 75% (active); in test [4] (at 50.0 µM), 3.7%. Also, the growth inhibition is -8% in test [5] (setting [7]); 91% (active) in test [5] (setting [8]); 17.6% in test [5] (at 50.0 µM); 34% in test [6] (setting [7]); 96% (active) in test [6] (setting [8]); 8.75% in test [6] (at 50.0 µM).
